Assay results published in PubChem BioAssay (EPA / NIEHS).
Records with an inconclusive call do not appear. The source made the active and inactive calls. How the source made its calls, unless noted: active means hit-call score of the fitted dose curve at least 0.9, where 1 is the maximum; inconclusive means response in the unintended direction; inactive means score below 0.9.

Tests used:
[1] = CEETOX_H295R_MTT_cell_viability: Viability Assessment in the CeeTox HT-H295R MTT Assay (AID 2283718; active means hit-call score of the fitted dose curve at least 0.9, where 1 is the maximum; inactive means score below 0.9)
Method in brief: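 MTT reduction (0.5 mg/ml, 4 h at 37 C; absorbance at 570 and 650 nm) gave viability as background-corrected percent change versus controls. H295R cells had 48 h forskolin (10 uM) prestimulation, then 48 h chemical exposure at 0.1% DMSO.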

[2] = Tanguay_ZF_120hpf_ActivityScore_legacy: (Legacy) Oregon State University Tanguay Lab 120 Hour Post-fertilization zebrafish Assay Score for Activity (AID 2283742);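 on AC50: dechorionated Tropical 5D wild-type zebrafish embryos held singly per well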
Method in brief: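 Binary scoring of mortality and morphology by brightfield at 24 and 120 hpf, summarised into one activity score from 18 components relative to DMSO. Wild-type Tropical 5D zebrafish, chorion removed at 4 hpf, static exposure 6–120 hpf, 28 °C.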

[3] = CCTE_Padilla_ZF_144hpf_TERATOSCORE: (Legacy) CCTE's 144 Hour Post-fertilization zebrafish Assay Teratoscore, Padilla Lab (AID 2283679; active means hit-call score of the fitted dose curve at least 0.9, where 1 is the maximum; inactive means score below 0.9;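 on AC50: zebrafish embryos with chorions exposed by immersion from 6-8 hpf to 5 dpf with daily renewal; teratogenicity score from eye scoring of death hatching and malformations at 144 hpf; higher score means more developmental defects relative to DMSO baseline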)
Method in brief: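 Larvae scored by eye at 144 hpf for death, hatching and malformations after a day in clean Hanks'. Before that, daily-renewed exposure at 80 uM (0.4% DMSO, 26C) from roughly 6-8 hpf through 5 dpf, 4 embryos per chemical.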

[4] = target: Luciferin 4-monooxygenase (Photinus pyralis) (UniProt P08659); test: CCTE_Simmons_QuantiLum_inhib_2: CCTE's Firefly Luciferase Inhibition Assay, Simmons Lab (AID 2283767);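 on AC50: potency for inhibitors that lower luciferase luminescence relative to DMSO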
Method in brief: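 Eight-point titrations of each chemical, 5 nM–87.5 uM final in 0.5% DMSO, were run in three biological replicates against recombinant luciferase for 30 min at 37C. Bioluminescence signal loss, read on reagent injection, gave the inhibition endpoint.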

[5] = STM_H9_OrnithineISnorm_perc: Stemina devTOX quickPredict H9 human embryonic stem cell (hESC)-based Assay for Ornithine (ORN) Metabolite Biomarker, Normalized (AID 2283712; active means hit-call score of the fitted dose curve at least 0.9, where 1 is the maximum; inactive means score below 0.9;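 further: ornithine released into spent medium during last day measured by mass spectrometry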)
Method in brief: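 Metabolite endpoint from spent media of pluripotent H9 cells treated 72 h with daily re-feeding; ornithine measured by UPLC-HRMS against its 13C spike-in and referenced to the median 0.1% DMSO vehicle response.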

[6] = STM_H9_CystineISnorm_perc: Stemina devTOX quickPredict H9 human embryonic stem cell (hESC)-based Assay for Cystine (CYSS) Metabolite Biomarker, Normalized (AID 2283713; active means hit-call score of the fitted dose curve at least 0.9, where 1 is the maximum; inactive means score below 0.9)
Method in brief: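 Normalized cystine level in conditioned medium from the final 24h of a 72h treatment of pluripotent H9 cells (daily media and compound renewal). Quantified by UPLC-HRMS with C13-labeled internal standard; scaled to median of 0.1% DMSO vehicle wells.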

[7] = STM_H9_OrnCyssISnorm_ratio: Stemina devTOX quickPredict H9 human embryonic stem cell (hESC)-based Assay for Ornithine (ORN):Cystine (CYSS) Ratio (AID 2283714)
Method in brief: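 Ratio of internal-standard-normalized ornithine to cystine, measured by UPLC-HRMS in spent media from the last 24 h. H9 cells kept pluripotent, dosed 72 h with daily media and compound renewal; DMSO 0.1% serves as baseline.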

Chain of Luciferin 4-monooxygenase (Photinus pyralis) (P08659 whole entry, looked up): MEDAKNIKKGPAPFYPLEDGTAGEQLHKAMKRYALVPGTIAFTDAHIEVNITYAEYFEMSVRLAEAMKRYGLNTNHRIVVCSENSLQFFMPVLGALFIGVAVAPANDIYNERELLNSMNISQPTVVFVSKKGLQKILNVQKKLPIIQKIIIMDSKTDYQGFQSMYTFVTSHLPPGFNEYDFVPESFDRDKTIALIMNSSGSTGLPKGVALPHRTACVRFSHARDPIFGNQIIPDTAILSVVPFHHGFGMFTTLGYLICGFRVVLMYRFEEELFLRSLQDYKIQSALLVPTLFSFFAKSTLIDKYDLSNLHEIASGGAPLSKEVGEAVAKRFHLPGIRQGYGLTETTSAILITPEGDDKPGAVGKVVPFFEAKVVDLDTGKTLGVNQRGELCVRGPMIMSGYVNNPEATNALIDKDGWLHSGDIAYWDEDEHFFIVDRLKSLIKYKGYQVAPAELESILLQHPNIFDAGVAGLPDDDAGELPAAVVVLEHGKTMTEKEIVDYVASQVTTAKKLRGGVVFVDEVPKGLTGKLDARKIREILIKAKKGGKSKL

CC(C)(O)c1ccc(CNC(=O)c2cccnc2Oc2ccc3nonc3c2)cc1
outcome [1]: inactive | outcome [2]: inactive

Cc1ccc(C(C)C)cc1
outcome [2]: inactive

O=C(O)c1ccccc1C(=O)OCc1ccccc1
outcome [1]: inactive | outcome [2]: inactive

CCCCCCCCCCCCO
AC50 [3]: 62.8 µM (active) | outcome [2]: inactive

O=C(OCCCCCCOC(=O)c1ccccc1)c1ccccc1
AC50 [3]: 12.9 µM (active) | outcome [2]: inactive

CCN(Cc1cccnc1)C(=O)c1cccc(Cl)c1[C@]1(C)C(=O)N(Cc2ccc(OC)cc2OC)c2ccc(Cl)cc21
AC50 [3]: 5.26 µM (active) | AC50 [2]: 32.5 µM (active)

CC[C@@H]1C[C@H](N(Cc2cc(C(F)(F)F)cc(C(F)(F)F)c2)C(C)=O)c2cc(C(F)(F)F)ccc2N1C(=O)OC(C)C
outcome [2]: inactive

CC1=CC(=O)/C(=C(/C)O)C(=O)O1
outcome [3]: inactive | outcome [2]: inactive

CCCCCCCCOc1ccc(C(=O)c2ccccc2)c(O)c1
outcome [1]: inactive | outcome [2]: inactive

CCN(Cc1cccc(S(=O)(=O)O)c1)c1ccc(C(=C2C=CC(=[N+](CC)Cc3cccc(S(=O)(=O)O)c3)C=C2)c2ccccc2S(=O)(=O)[O-])cc1
outcome [3]: inactive | outcome [2]: inactive | AC50 [4]: 15.8 µM (active)

O=CCCCC=O
outcome [3]: inactive | outcome [2]: inactive

CC1(C)NC(=O)N(c2ccc([N+](=O)[O-])c(C(F)(F)F)c2)C1=O
AC50 [3]: 17.2 µM (active) | outcome [2]: inactive

O=C1O[C@H]([C@@H](O)CO)C(O)=C1O
outcome [3]: inactive | outcome [2]: inactive | outcome [4]: inactive

O=C(O)c1ccccc1-n1cc(C(=O)O)c(=O)c2cc(Nc3c(F)cc(F)cc3Cl)c(Cl)cc21
outcome [2]: inactive

CN1C(=O)CC[C@H]1c1cccnc1
outcome [5]: inactive | outcome [6]: inactive | outcome [7]: inactive | outcome [2]: inactive

OC12N=C(c3ccccc3)SC1Cc1cc(Cl)ccc12 (stereo unspecified)
outcome [1]: inactive | AC50 [2]: 32.7 µM (active) | AC50 [4]: 17.1 µM (active)

Oc1ccccc1
outcome [2]: inactive | outcome [4]: inactive
